The structures appear in SMILES notation. “And” between values parts separate entries of the source, which are not always exact repeats. Equal values may be shown once. Inconclusive results are not listed. The source made the active and inactive calls. Calls follow the shape of the dose curve; as a rule, active = well fitted curve in the direction sought with a large enough effect; inconclusive = small, poorly fitted or top-dose-only effect, or another doubt; inactive = no such curve, though single readings can be large or run the other way.
% is scaled to controls: 0 for no effect and ±100 for the full control effect; potency is read from the fitted curve at half-maximal effect.

This assay in a line: qHTS Assay for Identifying Gametocytocidal Compounds (AID 743244).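 As to max response: actives lower the fluorescent signal which means gametocytes are killed.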 As to conditions: P. falciparum 3D7 stage III-V gametocytes, alamarBlue, 72 h; max response: active compounds read low. A digest of the protocol:
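Stage III–V gametocytes of P. falciparum 3D7 were seeded at 20,000 cells/well onto pre-dispensed compounds. After 72 h, 37 °C, 5% CO2, alamarBlue was added for another 24 h.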
For the compound `O=S(O)CNc1ccc(S(=O)(=O)c2ccc(NCS(=O)O)cc2)cc1`, the max response was -0.921% (inactive). Still for that read-out and setting: with `O=C[C@H](O)[C@@H](O)[C@H](O)[C@H](O)CO` the figure was -1.25% (inactive). With `CCN(CC)c1ccc(C(=C2C=CC(=[N+](CC)CC)C=C2)c2ccccc2)cc1`, the Potency is 11.2 µM (active). On to `C[C@]12CC[C@@H]3c4ccc(OS(=O)(=O)O)cc4CC[C@H]3[C@@H]1CCC2=O`, for which the max response was -15.6% (inactive). In the case of `Oc1cccc(-c2c3nc(c(-c4cccc(O)c4)c4ccc([nH]4)c(-c4cccc(O)c4)c4nc(c(-c5cccc(O)c5)c5ccc2[nH]5)CC4)C=C3)c1`, the max response was -1.27% (inactive) and -6.31% (inactive).

For the origin of these results see PubChem BioAssay (NCATS).
